From PubChem
Most compounds without a hit are left out; they make up all but 5.4% or so of the library.
Granule exo inh = lytic granule exocytosis inhibition | actives 0.66% (n = 360,000) | inhibition, % at 10 µM | AID 651702 | TALL-104 LAMP-1 surface exposure, flow cytometry; cells stimulated with thapsigargin and PMA;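 active = inhibition above about 55%, limit read from the data; inconclusive = no clear call, values can overlap the other calls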
ALR H2O2 inh = inhibitors of human sulfhydryl oxidase ALR | P55789 | purified ALR, DTT oxidation, H2O2 HRP-luminol luminescence | inhibition, % (test concentration not listed) | actives 3.8% (n = 290,000) | AID 485317;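 active = mean replicate inhibition above about 79%, with every replicate also reaching it, limit read from the data; inconclusive = only one of the two criteria met; inactive = mean below limit and not every replicate reaching it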
Target sequence (P55789 whole entry, looked up): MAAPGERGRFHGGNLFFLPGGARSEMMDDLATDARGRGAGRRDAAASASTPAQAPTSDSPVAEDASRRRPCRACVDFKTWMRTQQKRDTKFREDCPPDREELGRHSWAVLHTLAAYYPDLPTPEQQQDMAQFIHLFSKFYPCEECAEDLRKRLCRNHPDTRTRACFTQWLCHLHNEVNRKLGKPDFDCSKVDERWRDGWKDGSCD
MIN6 prolif = induces beta-cell replication in MIN6 cells; MIN6 cells proliferation, ATPlite luminescence, 48 h; cells starved in 0.2% serum; 100% = growth in 10% serum; actives 0.29% (n = 330,000); AID 2380; proliferation, % at 10 µM;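 active = compounds whose signal lies at least 3.5 SD above the mean of all wells on their plate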
SMARCA2 act = activators of SMARCA2 function. MG213 cells, MMTV-luciferase reporter, dexamethasone, overnight. activation, % at 9.1 µM. actives 1% (n = 370,000). AID 652017; in the data active = activation above about 7.8%
GASC-1 inh = blocks human GASC-1 demethylase activity | GST-JMJD2C(1-420) H3K9me3 demethylation, DELFIA europium | inhibition, % at 2.35 µM | actives 0.069% (n = 330,000) | AID 2099;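 active = more than half of a compound's replicate wells show inhibition beyond 50%, single wells judged on their own value; inconclusive = some, but no more than half, of replicates pass 50% inhibition; inactive = no replicate passes 50% inhibition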;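 note: signal counts dimethyl H3K9 product captured on neutravidin plate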
Target sequence (Q9H3R0 1-420 limits assumed): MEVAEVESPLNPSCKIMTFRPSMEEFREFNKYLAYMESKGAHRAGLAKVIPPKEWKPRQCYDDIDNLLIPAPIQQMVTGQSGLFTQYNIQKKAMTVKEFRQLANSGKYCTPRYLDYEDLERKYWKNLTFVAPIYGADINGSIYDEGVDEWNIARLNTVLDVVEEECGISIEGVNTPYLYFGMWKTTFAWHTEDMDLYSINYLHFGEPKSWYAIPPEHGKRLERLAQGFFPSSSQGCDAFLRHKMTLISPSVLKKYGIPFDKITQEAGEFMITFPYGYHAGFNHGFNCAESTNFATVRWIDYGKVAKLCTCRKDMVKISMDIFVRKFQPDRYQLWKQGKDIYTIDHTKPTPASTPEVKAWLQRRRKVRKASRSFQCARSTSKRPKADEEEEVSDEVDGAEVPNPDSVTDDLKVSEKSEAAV
PfM18AAP inh = PfM18AAP enzyme inhibition | recombinant PfM18AAP, H-Glu-NHMec fluorogenic cleavage | inhibition, % at 7.35 µM | actives 1.2% (n = 290,000);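 active = inhibition above the campaign mean inhibition over all tested compounds plus 3 SD, cut at about 28% in these data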
Large screens that a line does not name were inactive.

S=c1[nH]nc(Cc2cccc3ccccc23)n1-c1ccccc1	ALR H2O2 inh 90
Cc1ccc(-c2ccc(/C=N/N=C3/NC(=O)C(CC(=O)O)S3)o2)c([N+](=O)[O-])c1 (configuration not stated)	ALR H2O2 inh 99
COC(=O)[C@]12C[C@H](CC(=O)N3CCC(c4ccccc4)CC3)C(=O)N(CCC3=CCCCC3)C1=C[C@H](C(C)C)O[C@@H]2C1CC1	none (no result: Granule exo inh, ALR H2O2 inh, MIN6 prolif, GASC-1 inh, PfM18AAP inh)
COc1cc(/C=C2\SC(N3CCC(C)CC3)=NC2=O)ccc1O	ALR H2O2 inh 90
COCCn1c(SCC(=O)c2ccc3c(c2)OCCO3)nnc1C(C)C	none
CC1(C)CN=c2s/c(=C\c3ccc(Cl)cc3)c(=O)n2C1	ALR H2O2 inh 97
O=C(NC1CCCCCCC1)C1CCCN(S(=O)(=O)c2cnc[nH]2)C1 (configuration not stated)	ALR H2O2 inh 95.3
COc1ccc(N2CCN(CC(O)c3c[nH]c4ccc(OC)cc34)CC2C)cc1 (configuration not stated)	ALR H2O2 inh 100
CCCn1cc([C@@H]2C[C@H]3CN(Cc4cccc(Cl)c4)C(=O)[C@]34CCCN24)c(C)n1	none
O=c1cc(O)c2sc(Nc3ccc(F)cc3)nc2[nH]1	none
C=CCc1cccc(CNc2nc3ccccc3n2C(C)C)c1O	none
Cc1cc(O)cc(=O)n1-c1cc(C(F)(F)F)cc(C(F)(F)F)c1	none (no result: Granule exo inh, ALR H2O2 inh, MIN6 prolif, GASC-1 inh, PfM18AAP inh)
COc1ccccc1-c1nnc2n1N=C(c1ccc(O)c(O)c1)CS2	ALR H2O2 inh 99, PfM18AAP inh 69 (no result: SMARCA2 act)
CCCCC(=O)c1c(O)c2ccccc2oc1=O	none
Cc1ccc(-c2nc(CS(=O)(=O)CC(=O)NC3CCCCC3C)c(C)o2)cc1 (configuration not stated)	none
O=C(CC1CCCC1)N[C@@H](Cc1cccnc1)C(=O)N1CCC[C@H]1C(=O)NCCc1ccccc1Cl	none (no result: Granule exo inh, ALR H2O2 inh, MIN6 prolif, GASC-1 inh, PfM18AAP inh)
CCOC1(OCC)OC(c2ccccc2)=C(C#N)C(C=Cc2ccccc2)C1(OCC)OCC (configuration not stated)	none (no result: ALR H2O2 inh, MIN6 prolif, GASC-1 inh, PfM18AAP inh)
CC(C)n1c(NCc2ccc(N(C)C)cc2)nc2ccccc21	ALR H2O2 inh 93
Clc1ccc(C2=CSC3=NCCN23)cc1Cl	ALR H2O2 inh 97
O=C(O)C1C2C=CC(O2)C1C(=O)Nc1ccccc1C(F)(F)F (configuration not stated)	Granule exo inh 83.1
COC(=O)[C@]12C[C@H](CC(=O)N3CCCCC3)C(=O)N(Cc3ccc(Cl)cc3Cl)C1=C[C@H](C1CCCC1)O[C@@H]2C	none (no result: Granule exo inh, ALR H2O2 inh, MIN6 prolif, GASC-1 inh, PfM18AAP inh)
COc1ccccc1-n1c(SCC(=O)N2CCCC2)nc2cccnc21	GASC-1 inh 61.5
CC(c1ccco1)N(C(=O)c1cc(Cl)cc(Cl)c1)c1ccccn1 (configuration not stated)	MIN6 prolif 0.0 (no result: ALR H2O2 inh)
CC(=O)Oc1oc(-c2ccccc2)nc1C=Nc1ccccc1	none
C[C@H](c1ccccc1)N1C[C@@H](COCc2ccccc2)Oc2cccc(N3CCCC3)c2S1(=O)=O	none (no result: Granule exo inh, ALR H2O2 inh, MIN6 prolif, GASC-1 inh, PfM18AAP inh)
CCOc1ccccc1C1C(C#N)=C(N)Oc2cc(N)ccc21 (configuration not stated)	ALR H2O2 inh 98, PfM18AAP inh 28
CCn1c2ccccc2c2nnc(SCC(N)=O)nc21	none (no result: ALR H2O2 inh)
O=C(CSc1nc(O)cc(=O)n1-c1ccccc1)Nc1ccc2c3c(cccc13)CC2	ALR H2O2 inh 99
Cc1ccc(NC2=CC(=O)CC(c3ccco3)C2)c(N)c1 (configuration not stated)	ALR H2O2 inh 98
COc1ccc2nc(Nc3ccccc3)sc2c1	ALR H2O2 inh 94
CCOC(=O)Cc1nc(N2CCN(C=O)CC2)c2c(C)c(C(=O)OCC)sc2n1	none (no result: Granule exo inh, ALR H2O2 inh, MIN6 prolif, GASC-1 inh, PfM18AAP inh)
N=c1c2c3c(sc2ncn1Cc1ccco1)CCCCC3	ALR H2O2 inh 92.2
CCN1/C(=C/c2ccc3cc(C)ccc3[n+]2CC)Sc2cc(C)ccc21	Granule exo inh 85 (no result: ALR H2O2 inh, MIN6 prolif, GASC-1 inh)
CCN1CCN(C(c2cccs2)C(C)NC(=O)c2ccccc2)CC1 (configuration not stated)	none
S=c1nc(-c2cccc(Br)c2)[nH][nH]1	ALR H2O2 inh 98.9
COc1cc(/C=C2\SC(c3ccc(C)cc3)=NC2=O)cc(OC)c1O	none
O=C(O)CC/C(=N\Nc1ccc([N+](=O)[O-])cc1)c1ccccc1	ALR H2O2 inh 98
CC(C)c1nc(N(C)S(C)(=O)=O)nc(-c2ccc(F)cc2)c1/C=C/[C@H](O)C[C@@H](O)CC(=O)O	none (no result: Granule exo inh, ALR H2O2 inh, MIN6 prolif, GASC-1 inh, PfM18AAP inh)
COC(=O)[C@]12C[C@H](CC(=O)N3CCSCC3)C(=O)N(Cc3ccco3)C1=C[C@H](C1CCCC1)O[C@@H]2C	none (no result: Granule exo inh, ALR H2O2 inh, MIN6 prolif, GASC-1 inh, PfM18AAP inh)
OC(c1ccccc1)(c1ccccc1)C1CCN(CCCOc2ccncc2)CC1	none (no result: Granule exo inh, ALR H2O2 inh, MIN6 prolif, GASC-1 inh, PfM18AAP inh)
O=C(O)c1ccc(N=Cc2c(O)ccc3oc4c(c23)CCCC4)cc1	none
O=C(NCc1n[nH]c(=S)n1-c1ccc(Cl)c(Cl)c1)c1ccco1	ALR H2O2 inh 85
CCCc1[nH]c2ccc(C(=O)OC)cc2c1CCC	none
CCOc1cc(/C=C/c2cc(C(=O)O)c3ccccc3n2)ccc1O	ALR H2O2 inh 89
Cc1sc2ncnc(N(C)C3CCCCC3)c2c1C	none
CCCNC(=O)c1cc2c3ccccc3n(C)c2s1	ALR H2O2 inh 99
CCCCNC(=O)CSc1nc(O)cc(=O)n1C1CCCC1	none (no result: ALR H2O2 inh)
CCOC(OCC)P(=O)(CNC(c1ccccc1)(c1ccccc1)c1ccccc1)OCC (configuration not stated)	none (no result: Granule exo inh, ALR H2O2 inh, MIN6 prolif, GASC-1 inh, PfM18AAP inh)
CCOC(=O)[C@]12CCCCC/C=C\1N(Cc1ccc(OC)cc1)C(=O)[C@H]2CC(=O)NCc1ccccc1	none (no result: Granule exo inh, ALR H2O2 inh, MIN6 prolif, GASC-1 inh, PfM18AAP inh)
CC1SC(=NC(=O)c2ccncc2)NC1=O (configuration not stated)	ALR H2O2 inh 90
Cc1c(Nc2scc(-c3ccccc3)[n+]2-c2ccccc2)c(=O)n(-c2ccccc2)n1C	none (no result: SMARCA2 act)
COc1ccc(Nc2c(-c3ccc(C)cc3)nc3cnccn23)cc1	ALR H2O2 inh 99
CC(=O)C1=C(c2ccccc2)N(C(C)=O)n2c(C)nnc2S1	ALR H2O2 inh 98.7
COC(=O)CSC1=NS(=O)(=O)c2ccccc21	ALR H2O2 inh 99.8 (no result: SMARCA2 act)
Cc1ccccc1-n1c(-c2ccoc2C)n[nH]c1=S	none (no result: ALR H2O2 inh)
COc1cccc(C(=O)NNC(=O)c2ccccc2)c1	none
CCCCn1cc([N+](=O)[O-])nc1C	none
CC1(c2nnnn2Cc2ccccc2)CCSCC(=O)N1Cc1cccs1 (configuration not stated)	none (no result: Granule exo inh, ALR H2O2 inh, MIN6 prolif, GASC-1 inh, PfM18AAP inh)
Cc1cccc(-c2noc(Cc3ccccc3)n2)c1	none
CC(=N\Nc1ccc(Cl)cc1)/C(=N/O)C(=O)Nc1ccccc1	ALR H2O2 inh 99
C=CCn1c(=O)c2ccccc2n2c(=S)[nH]nc12	none
CN(C)CCCSc1nc2ccccc2s1	ALR H2O2 inh 98.6
Cc1ccc(-n2c(SCC(=O)Nc3ccc4cn[nH]c4c3)nnc2-c2ccccc2)cc1	none (no result: Granule exo inh, ALR H2O2 inh, MIN6 prolif, GASC-1 inh, PfM18AAP inh)
CN(C)c1ccc(/C=N/OC(=O)Nc2ccccc2)cc1	ALR H2O2 inh 84
O=C(CC1CCCCC1)c1c(O)c2ccccc2oc1=O	ALR H2O2 inh 97
CN(C)c1ccc(-c2nc3cnccn3c2Nc2ccc3c(c2)OCCO3)cc1	ALR H2O2 inh 98
COc1cccc(-c2nc(CS(=O)(=O)CC(=O)N3CCOCC3)c(C)o2)c1	none
